# Results filed as inconclusive are left out. Calls of active or inactive are those of the source. Unless noted, cut-off not given; nearly all actives show AC50 up to about 26 µM.
# Assay: viability loss in pontine glioma line – cell-based, SU-DIPG-XIII, MIPE5.0, CellTiter-Glo, qHTS, dose response (AID 1347064; cut-off not given, nearly all actives have AC50 up to about 23 µM)
# Settings: CellTiter-Glo ATP luminescence
row,Compound,outcome
1,O=C1CN2Cc3c(ccc(Cl)c3Cl)N=C2N1,inactive
2,O=c1[nH]c(=O)n(C2CCCO2)cc1F (centres undefined),inactive
3,CC(C)C[C@H](NC(=O)[C@@H](O)[C@H](N)Cc1ccccc1)C(=O)O,inactive
4,CCOC(=O)c1ccc(OC(=O)CCCCCN=C(N)N)cc1,inactive
5,CC(C)NCC(O)c1ccc(NS(C)(=O)=O)cc1 (centres undefined),inactive
6,CC(=O)NC[C@H]1CN(c2ccc(N3CCOCC3)c(F)c2)C(=O)O1,inactive
7,CC[C@H]1OC(=O)[C@H](C)[C@@H](O[C@H]2C[C@@](C)(OC)[C@@H](O)[C@H](C)O2)[C@H](C)[C@@H](O[C@@H]2O[C@H](C)C[C@H](N(C)C)[C@H]2O)[C@](C)(O)C[C@@H](C)CN(C)[C@H](C)[C@@H](O)[C@]1(C)O,inactive
8,CN1CC(=O)N2[C@H](c3ccc4c(c3)OCO4)c3[nH]c4ccccc4c3C[C@@H]2C1=O,inactive
9,Cc1cnc(C(=O)NCCc2ccc(S(=O)(=O)NC(=O)NC3CCCCC3)cc2)cn1,inactive
10,CN1[C@@H]2CCC[C@H]1CC(NC(=O)c1nn(C)c3ccccc13)C2 (some centres undefined),inactive
11,COc1c(N2C[C@@H]3CCCN[C@@H]3C2)c(F)cc2c(=O)c(C(=O)O)cn(C3CC3)c12,inactive
12,COc1nc(C)nc(Cl)c1NC1=NCCN1,inactive
13,CC(Cc1ccc(O)c(O)c1)(NN)C(=O)O (centres undefined),inactive
14,Cc1cc2c(s1)Nc1ccccc1N=C2N1CCN(C)CC1,inactive

# Assay: viability loss in pontine glioma line – cell-based, SU-DIPG-XXV, MIPE5.0, CellTiter-Glo, qHTS, dose response (AID 1347065);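 further: cells exposed to compound for 48 hours before ATP readout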
# Settings: CellTiter-Glo ATP luminescence
Compound,outcome,AC50
O=C1CN2Cc3c(ccc(Cl)c3Cl)N=C2N1,inactive,
O=c1[nH]c(=O)n(C2CCCO2)cc1F (centres undefined),inactive,
C[C@@H](c1ncncc1F)[C@](O)(Cn1cncn1)c1ccc(F)cc1F,inactive,
CC(C)NCC(O)c1ccc(NS(C)(=O)=O)cc1 (centres undefined),inactive,
CC(=O)NC[C@H]1CN(c2ccc(N3CCOCC3)c(F)c2)C(=O)O1,inactive,
CN(C)CCOc1ccc(/C(=C(/CCCl)c2ccccc2)c2ccccc2)cc1,,20.9 µM (active)
CC[C@H]1OC(=O)[C@H](C)[C@@H](O[C@H]2C[C@@](C)(OC)[C@@H](O)[C@H](C)O2)[C@H](C)[C@@H](O[C@@H]2O[C@H](C)C[C@H](N(C)C)[C@H]2O)[C@](C)(O)C[C@@H](C)CN(C)[C@H](C)[C@@H](O)[C@]1(C)O,inactive,
CN1CC(=O)N2[C@H](c3ccc4c(c3)OCO4)c3[nH]c4ccccc4c3C[C@@H]2C1=O,inactive,
Cc1cnc(C(=O)NCCc2ccc(S(=O)(=O)NC(=O)NC3CCCCC3)cc2)cn1,inactive,
C[C@H]1O[C@H](O[C@H]2[C@H](O)[C@@H](O)[C@@H](O[C@H]3[C@H](O)[C@@H](O)C(O)O[C@@H]3CO)O[C@@H]2CO)[C@H](O)[C@@H](O)[C@@H]1N[C@H]1C=C(CO)[C@@H](O)[C@H](O)[C@H]1O (some centres undefined),inactive,
CN1[C@@H]2CCC[C@H]1CC(NC(=O)c1nn(C)c3ccccc13)C2 (some centres undefined),inactive,
COc1c(N2C[C@@H]3CCCN[C@@H]3C2)c(F)cc2c(=O)c(C(=O)O)cn(C3CC3)c12,inactive,
COc1nc(C)nc(Cl)c1NC1=NCCN1,inactive,
CC(Cc1ccc(O)c(O)c1)(NN)C(=O)O (centres undefined),inactive,
Cc1cc2c(s1)Nc1ccccc1N=C2N1CCN(C)CC1,inactive,

# From PubChem BioAssay
